# Measurements as given in paper PMC4336329 (PLoS ONE, 2015).
# Hit rate of the full screen: of about 310,000 compounds, about 14,000 (4.5%) showed an effect of 50% or more. The effect is printed as a negative number. The full list was thinned out, with strong results kept by preference.
# Target: human ether-à-go-go-related gene (hERG) potassium channel (human, UniProt Q12809)
# Assay: primary screen, population patch clamp on CHO cells stably expressing hERG; higher = less effect of the substance
# 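Also: peak tail current of the secondary pulse compared with the same well before compound.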
# Chain of human ether-à-go-go-related gene (hERG) potassium channel (Q12809 whole entry, looked up): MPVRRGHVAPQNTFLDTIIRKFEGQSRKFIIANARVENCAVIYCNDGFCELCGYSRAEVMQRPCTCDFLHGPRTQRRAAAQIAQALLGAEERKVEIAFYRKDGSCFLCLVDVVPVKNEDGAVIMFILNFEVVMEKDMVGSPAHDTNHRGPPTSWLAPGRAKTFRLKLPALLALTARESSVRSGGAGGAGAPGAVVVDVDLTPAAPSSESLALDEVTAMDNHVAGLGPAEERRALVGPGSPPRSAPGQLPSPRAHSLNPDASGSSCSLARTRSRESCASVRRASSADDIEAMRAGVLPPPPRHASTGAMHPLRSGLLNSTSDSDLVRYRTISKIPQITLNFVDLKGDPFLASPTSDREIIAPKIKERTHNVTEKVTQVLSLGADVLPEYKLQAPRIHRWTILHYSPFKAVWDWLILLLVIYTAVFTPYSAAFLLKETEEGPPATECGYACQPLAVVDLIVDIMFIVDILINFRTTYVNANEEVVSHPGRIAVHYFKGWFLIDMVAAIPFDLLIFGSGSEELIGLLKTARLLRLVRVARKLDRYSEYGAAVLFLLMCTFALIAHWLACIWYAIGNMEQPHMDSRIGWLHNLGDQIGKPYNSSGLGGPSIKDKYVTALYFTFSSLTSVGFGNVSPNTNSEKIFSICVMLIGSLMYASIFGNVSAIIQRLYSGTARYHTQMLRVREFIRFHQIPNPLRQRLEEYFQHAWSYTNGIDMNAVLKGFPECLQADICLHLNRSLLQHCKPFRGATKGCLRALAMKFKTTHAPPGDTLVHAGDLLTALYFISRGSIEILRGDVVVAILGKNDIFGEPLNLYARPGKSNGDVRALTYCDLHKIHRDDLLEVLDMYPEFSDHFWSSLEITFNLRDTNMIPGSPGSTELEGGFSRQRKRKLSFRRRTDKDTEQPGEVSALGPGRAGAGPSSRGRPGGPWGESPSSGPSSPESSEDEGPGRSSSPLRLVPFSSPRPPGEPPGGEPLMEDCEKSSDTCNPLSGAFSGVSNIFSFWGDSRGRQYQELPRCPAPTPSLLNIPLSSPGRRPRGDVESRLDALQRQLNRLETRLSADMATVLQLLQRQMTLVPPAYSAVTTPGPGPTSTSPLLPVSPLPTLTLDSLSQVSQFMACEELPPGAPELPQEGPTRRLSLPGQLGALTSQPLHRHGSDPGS
row,SMILES,"hERG current change (%, negative = inhibition) at 10uM"
1,CC1=NNC(=O)/C1=C\c1cn(-c2ccccc2)nc1-c1ccc(Cl)cc1,3.69%
2,Cc1cc2c(c(N)n1)c(=O)oc1ccccc12,13.9%
3,O=C(NCC1CCCO1)C(c1ccco1)N(Cc1ccc(F)cc1)C(=O)CN1C(=O)c2ccccc2S1(=O)=O (centres unmarked),-7.48%
4,Cc1ccc(CN2C3CCCC2CC(NC(=O)Nc2cccc(F)c2)C3)cc1 (centres unmarked),-85.7%
5,CN1CCN(c2ccc(NC(=O)c3cc4ccccc4o3)cc2)CC1,-72.3%
6,CC(C)C[C@@H](CSc1ccccc1)N1CCN(C)CCC1=O,-16%
7,COc1ccc(-c2cnnc(N/N=C/c3ccc(O)c(OC)c3)n2)cc1,-50.1%
8,OC(CNCc1ccccc1)(c1ccccc1)c1ccccc1,-9.7%
9,CCOC(=O)C1(CCCc2ccccc2)CCN(C(=O)c2ocnc2C)CC1,-56.1%
10,CCCCn1c(SCC(=O)NCc2ccccc2)nc2ccc(N3CCOCC3)cc2c1=O,-13.9%
11,Nc1c(C(=O)Nc2ccc3c(c2)OCCO3)nnn1Cc1cccc(F)c1,-4.88%
12,CCOc1ccc2nc(Cl)c(C3CC(c4ccco4)=NN3S(C)(=O)=O)cc2c1 (centres unmarked),-41.1%
13,Cc1cc(C(=O)OCC(=O)NCCc2ccccc2)c2ccccc2n1,-17.7%
14,CC(/C=C1\SC(=Nc2cccnc2)NC1=O)=C\c1ccccc1,8.95%
15,CCn1c(-c2c(Cl)c(C)nn2C)n[nH]c1=S,10.9%
16,COc1ccc(C)cc1S(=O)(=O)Nc1cc(Cl)ccc1Cl,7.53%
17,CCn1c(=O)n(CC)c2cc(NC(=O)CSc3ccc([N+](=O)[O-])cn3)ccc21,-5.04%
18,O=C(OCC(=O)N1CCN(C(=O)c2ccco2)CC1)c1ccc(Cl)c(Cl)c1,-62.9%
19,Cc1cccc(N2CCN(c3nnnn3-c3ccccc3)CC2C)c1 (centres unmarked),-10.8%
20,Cn1c(CN2CCCC2)nc2cc(NS(=O)(=O)c3ccccc3)ccc21,1.49%
21,Cc1cc(C(=O)N2CCN(c3ccccc3)CC2)no1,-0.965%
22,COc1cccc(CN2CCN(Cc3cccc(F)c3)CC2)c1.O=C(O)C(=O)O,-6.47%

row,SMILES,"hERG current change (%, negative = inhibition) at 10uM"
1,CCN(CC)CC(=O)Nc1nc(-c2ccc(Cl)cc2)cs1,-35.8%
2,COc1cc(OC)cc(-c2nnc(SCc3ccc(C(=O)O)cc3)o2)c1,-71.6%
3,CCn1c(=O)c2sccc2n2c(CCCC(=O)NCCc3ccc(S(N)(=O)=O)cc3)nnc12,-4.96%
4,CSc1cc(C)nc(N(C)C(C)=O)n1,27.1%
5,CCn1c(=O)cc(SCC(=O)NCCC2=CCCCC2)c2ccccc21,-6.46%
6,CCn1cc(C(=O)NCCCOC)c(=O)c2cc(S(=O)(=O)N(C)C)ccc21,14.3%
7,CC(C)N(Cc1nccn1C)C(=O)c1cc(COc2ccc3ncccc3c2)on1,9.33%
8,Cc1nc2ccccn2c1C(=O)N/N=C/c1ccc([N+](=O)[O-])o1,-64.1%
9,O=C(CN1C(=O)C2CC=CCC2C1=O)N1CCN(c2ccc([N+](=O)[O-])cc2)CC1 (centres unmarked),-71.6%
10,CCCn1c(=N)c(C#N)cc2c(=O)n3ccccc3nc21,-9.89%
11,Cc1cccc(NC(=S)NCCN(C2CCCCC2)C2CCCC2)c1,-70.3%
12,O=C(c1ccc2oc(CCc3ccccc3)nc2c1)N1CCC(O)CC1,14.9%
13,Cc1ccc(CN2CCN(Cc3cccn3-c3ccc(Cl)cn3)CC2CCO)o1 (centres unmarked),-23.3%
14,CC(=O)Nc1ccc(NS(=O)(=O)c2ccccc2)cc1,17.1%
15,Cc1ccc(N(CC(=O)NCc2ccc(F)cc2)S(=O)(=O)c2c(C)nn(C)c2C)cc1,-24.5%
16,C/C(=N\OCc1ccc(C#N)cc1)c1ccccc1,12.1%
17,O=C(NC1CCCCC1)c1n[nH]c2c1CCCCC2,2.43%
18,CCn1cc(CN2CCN(Cc3cccc(OC)c3)C(CCO)C2)c(C)n1 (centres unmarked),-14.4%
19,Br.CCCCn1c(=N)n(CC(=O)c2ccc(OC)cc2)c2ccccc21,-73.6%
20,O=C1CN(C(=O)N[C@@H](Cc2ccccc2)C(=O)N[C@@H](Cc2ccccc2)C(=O)O)c2ccccc2N1,3.79%
21,Cc1ccc2c(c1)N(C(C)C(=O)NCCc1ccccc1)C(=O)CO2 (centres unmarked),7.21%
22,CCOC(=O)c1[nH]ncc1CN1CCCC(C(=O)c2cccc(OC(C)C)c2)C1 (centres unmarked),-42.1%

row,SMILES,"hERG current change (%, negative = inhibition) at 10uM"
1,COc1ccc2nc(NC(=O)Cn3cnc4c(=O)n(C)c(=O)n(C)c43)sc2c1,-67.9%
2,O=C(NCCS(=O)(=O)N1CCN(c2ccc(F)cc2)CC1)C12CC3CC(CC(C3)C1)C2,-10.5%
3,COC1CCCN(Cc2c(C(=O)N3CCc4ccccc4C3)nc3ccc(Cl)cn23)C1 (centres unmarked),-35.9%
4,N#Cc1cc2ccccc2nc1SCC(=O)Nc1ccc(S(=O)(=O)N2CCCC2)cc1,6.03%
5,COc1ccc(S(=O)(=O)NCCc2nnc3ccc(SCC(=O)Nc4nc(C)cs4)nn23)cc1,25.3%
6,COC(=O)c1ccc([C@H](NC(=O)c2ccco2)[C@]2(C)C[C@H]2C2CCCCC2)cc1,9.14%
7,CCOC(=O)N1CCN(C(=O)C2COc3ccccc3O2)CC1 (centres unmarked),-2.28%
8,COC(=O)c1ccc(NC(=O)N2CCC(O)(c3cccnc3)CC2)cc1,9.11%
9,CC(=O)N1CCN(C(=O)c2cc(-c3ccc(Cl)s3)nc3ccccc23)CC1,-51.8%
10,COCCCNc1nc2nonc2nc1N1CCN(C2CCCC2)CC1,-20.2%
11,O=C(NNC(=O)c1ccccc1-n1cccc1)c1ccccc1,-18.3%
12,CN1CCN(c2ccc(NC(=O)c3ccc(-c4ccc(Br)cc4)o3)cc2)CC1,0.645%
13,COc1cccc(OCc2cc(C(=O)N3CCN(C(C)=O)CC3)no2)c1,-1.97%
14,COc1cccc(OCc2cc(C(=O)N3CCN(C4CCCCC4)C(=O)C3)no2)c1,-3.09%
15,COc1ccc(C2c3sc(=O)[nH]c3SC3C4CCC(C4)C23)cc1OC (centres unmarked),-17.5%
16,CCOC(=O)c1c(NCc2ccccc2)n[nH]c1C,5%
17,NC(=O)Cn1cc(C(=O)c2ccccc2F)c2ccccc21,25.1%
18,Fc1ccc(-n2nnc(-c3ccccc3Cl)n2)cc1,12.2%
19,Cn1c(Cn2c(=O)sc3ccccc32)nnc1SCc1ccc(F)cc1,-21.6%
20,COC(=O)/C(=C/c1c[nH]c2ccccc12)NC(C)=O,6.31%
21,Cc1nn(C(C)C(=O)NCCN2CCCCCC2)c(=O)c2nn(-c3ccccc3)c(C)c12 (centres unmarked),21.6%
22,CCn1c(N2CCN(C(=O)c3ccco3)CC2)nc2ccccc21,-50.7%

row,SMILES,"hERG current change (%, negative = inhibition) at 10uM"
1,COc1ccc(C2SCC(=O)N2C)cc1 (centres unmarked),1.55%
2,CCN1C(=O)C2C(C1=O)N1C(c3cccs3)C3C(=O)N(CC)C(=O)C3N1C2c1cccs1 (centres unmarked),15.7%
3,COc1ccc(C2=Nn3c(nnc3-c3ccco3)SC2)cc1,-63.6%
4,Cc1sc2ncnc(N3CCC(C(=O)NNC(=O)c4ccc(F)cc4)CC3)c2c1C,-21.9%
5,O=C(Nc1ccc(N2CCN(C(=O)c3cccs3)CC2)cc1)c1ccc([N+](=O)[O-])o1,-25.5%
6,CCOc1ccc2[nH]c3c(NCCOC)ncnc3c2c1,-9.5%
7,CC(C)(C)NC(=O)C(c1ccco1)N(C(=O)c1csnn1)c1ccccc1 (centres unmarked),-4.55%
8,Brc1ccc(C=Nc2ccc3c(c2)OCCOCCOCCO3)s1,-66.2%
9,Cn1c(=O)n(CC(=O)O)c(=O)c2c1nc1n2CCCN1CCc1ccccc1,13.6%
10,COc1ccc(-c2ccc(Nc3ccc(C(=O)N4CCOCC4)cc3)nn2)cc1OC,-5.3%
11,O=C(NCc1ccccn1)C1(C(F)(F)F)C/C(=C\CCO)CCCO1 (centres unmarked),6.37%
12,CCN(CCCNS(=O)(=O)c1cc(-c2cc(C)no2)ccc1C)Cc1ccccc1,-61.3%
13,CCN(CC)S(=O)(=O)c1ccc2c(c1)oc(=O)n2CC(=O)N(C)C1CCCCC1,-11.9%
14,c1csc(C2Nc3cccc4cccc(c34)N2)c1,-17.2%
15,Cc1[nH]c(C)c(S(=O)(=O)Nc2ccc(OC(F)(F)F)cc2)c1C(=O)N1CCCCC1,-7.79%
16,COc1ccc(N(CC(=O)NCCSCc2ccco2)S(=O)(=O)c2ccc(C)cc2)cc1,-17.9%
17,NC(=O)NC1NC(=O)NC1=O (centres unmarked),11.9%
18,O=C(O)Cn1nc(C(F)(F)F)c2c1CCC2,20.4%
19,CCCCCC(C)NC(=O)c1cc(S(=O)(=O)N2CCCCC2)ccc1N1CCOCC1 (centres unmarked),-70.9%
20,CC(C)[C@H](NC(=O)c1ccco1)C(=O)NC12CC3CC(CC(C3)C1)C2,-5.81%
